37 compounds from PubChem BioAssay AID2205 (University of Pittsburgh Molecular Library Screening Center, 2009) can be followed below.

The whole screen tested about 200,000 compounds, of which about 1,600 (0.8%) were called active.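 The calls were made as follows: active = plate Z-score above 3 for both tubulin-high and condensed-nucleus cell shares, with cell loss under 80%, at 10 µM; inactive = the rest, inconclusive results apart.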 Shown is part of a subset that was picked to be rich in actives.

A short description of this assay: tubulin staining increase by stabilizing compounds – imaging, high-content imaging, primary screen (AID 2205).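 As to % tubulin-high responders: anti alpha tubulin signal scored within the nucleus-defined area of each cell.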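 As to toxicity: 0% = mean cell density of plate MIN control wells and 100% = no cells.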 The conditions noted are these: HeLa tubulin immunostaining HCS, 24 h, at 10 µM; % Hoechst-high responders: measured here: nuclear condensation Hoechst responders, stronger effect = higher value, share of cells brighter than vehicle mean+2SD; % tubulin-high responders: stronger effect = higher value, share of cells brighter than vehicle mean+2SD; toxicity: measured here: cytotoxicity by cell density.
For the compound `C=CCOC(=O)C1=C(C)NC(SCC(=O)OCC)=C(C#N)C1c1ccc(C)cc1` (stereo unspecified), the % Hoechst-high responders turned out to be 1.55%, the % tubulin-high responders is 2.42% (inactive) and the toxicity was 8.87%.
Turning to `NC(=O)c1ccc(NC(=O)COC(=O)c2c3c(nc4ccccc24)/C(=C\c2ccc4c(c2)OCO4)CCC3)cc1`, the % Hoechst-high responders worked out at 1.77%, the % tubulin-high responders was 5.36% (inactive) and the toxicity was 8.9%.
On the same counts, the results for `CCCCCCCCCCOC(=O)C[N+](C)(C)CC1CCCCC1O` (stereo unspecified) are 2.44%, 1.85% (inactive) and 7.67%.
On the same counts, the results for `O=C(Nc1ccccc1)/C(=C/c1ccc([N+](=O)[O-])cc1)NC(=O)c1ccccc1` are 4.34%, 2.81% (inactive) and 7.05%.
As to `CCOC(=O)Cc1ncccc1C(=O)Nc1ccc(OC)cc1`, the % Hoechst-high responders was determined as 2.23%, the % tubulin-high responders is 3.2% (inactive) and the toxicity was determined as 5.66%.
On the same counts, the results for `CCC(C)(C(=O)Nc1ccccc1C)N(C(=O)CNC(C)=O)c1ccc(C)cc1` (stereo unspecified) are 3.25%, 4.21% (inactive) and 4.1%.
As for `CC(C(=O)NCC1CCCCC1)N(C)Cc1cccc(Cl)c1` (stereo unspecified), the % Hoechst-high responders was 0.921%, the % tubulin-high responders is 4.54% (inactive) and the toxicity came to 21.1%.
For the compound `COC(=O)N/N=C/c1cn(CCCOc2ccc(C)cc2)c2ccccc12`, the % Hoechst-high responders was found to be 1.65%, the % tubulin-high responders was 1.39% (inactive) and the toxicity is 0.806%.
In the case of `CCC1(CC)Cc2ccccc2-c2nc3ccccc3c(=O)n21`, the % Hoechst-high responders was 1.65%, the % tubulin-high responders was 4.36% (inactive) and the toxicity worked out at 6.77%.
On to `CN(C)Cc1ccc(F)cc1Sc1cc(Cl)ccc1Cl`, for which the % Hoechst-high responders stood at 2.47%, the % tubulin-high responders was 4.07% (inactive) and the toxicity came out at 10%.
Regarding `COc1ccc(OC)c(/C=C/C(=O)OCC(=O)Nc2ccc3c(c2)OCCO3)c1`, the % Hoechst-high responders turned out to be 20.4%, the % tubulin-high responders is 17.6% (active) and the toxicity came to 25.4%.
On the same counts, the results for `CCCCC(=O)NNC(=S)NC(=O)C(c1ccccc1)c1ccccc1` are 1.83%, 2.83% (inactive) and 2.74%.
For `CCOC(=O)c1sc2nc(C)nc(SCC(N)=O)c2c1C`, the % Hoechst-high responders is 2.34%, the % tubulin-high responders is 3.35% (inactive) and the toxicity is 5.02%.
For `CC(C)c1csc(CN2CCC(CO)(Cc3ccccc3)CC2)n1`, the % Hoechst-high responders came to 1.55%, the % tubulin-high responders is 3.05% (inactive) and the toxicity is 6.68%.
Turning to `Cc1cc(C)c2c3c(sc2n1)C(c1ccccc1)C(C#N)=C(N)O3` (stereo unspecified), the % Hoechst-high responders came to 7.37%, the % tubulin-high responders is 12.3% (inactive) and the toxicity was determined as 9.16%.
`CCN(CC)C(=O)C(=O)c1cn(CC(=O)NCc2ccc3c(c2)OCO3)c2ccccc12`: the % Hoechst-high responders is 2.88%, the % tubulin-high responders is 3.53% (inactive) and the toxicity was 7.75%.
On the same counts, the results for `COc1cccc(OC)c1C(=O)Nc1ccc(N2CCCCC2)cc1` are 2.3%, 2.03% (inactive) and 6.37%.
With `COc1cc2c(cc1OC)CN(C(=O)c1cc(=O)c3ccccc3o1)CC2`, the % Hoechst-high responders came out at 50.5%, the % tubulin-high responders was 42.7% (active) and the toxicity stood at 31.7%.
With `CCOC(=O)c1nc(-c2ccc3c(c2)OCO3)[nH]c1C`, the % Hoechst-high responders turned out to be 10.2%, the % tubulin-high responders is 26.6% (active) and the toxicity was 43%.
`Cc1cc(C)c2c(c1)cc(C)c1nnc(SCC(=O)Nc3cc(C)on3)n12`: the % Hoechst-high responders was determined as 18.1%, the % tubulin-high responders is 40.6% (active) and the toxicity came to 66.4%.
On the same counts, the results for `C=CCn1c(CC(=O)Nc2cccc(OC)c2)nnc1SCC(=O)NC1CCCCC1` are 1.48%, 3.27% (inactive) and 1.42%.
Turning to `Cc1nn(-c2ccccc2)c(-n2cccc2)c1C(=O)O`, the % Hoechst-high responders came to 3.22%, the % tubulin-high responders was 2.89% (inactive) and the toxicity came to 10.5%.
For `O=C(CN1CCN(Cc2ccc(F)cc2Cl)C1=O)NCc1cccs1`, the % Hoechst-high responders is 1.49%, the % tubulin-high responders was 1.68% (inactive) and the toxicity stood at 2.53%.
With `CC(C)(C)NC(=O)Cn1cnc2cc([N+](=O)[O-])ccc2c1=O`, the % Hoechst-high responders is 1.76%, the % tubulin-high responders is 5.69% (inactive) and the toxicity was found to be 5.93%.
On to `CCOC(=O)N1CCN(S(=O)(=O)c2ccc(C(=O)Nc3ccc(F)cc3F)cc2)CC1`, for which the % Hoechst-high responders worked out at 35.2%, the % tubulin-high responders was 29.1% (active) and the toxicity was 67.6%.
Regarding `CCOC(=O)/C(=C\c1ccc([N+](=O)[O-])cc1)C(=O)c1cc(C(C)=O)c(Nc2ccccc2)s1`, the % Hoechst-high responders stood at 6.43%, the % tubulin-high responders is 24.7% (active) and the toxicity is 66.1%.
On to `COc1ccc(NC(C(=O)Nc2cccc(C(C)=O)c2)c2ccccc2)cc1` (stereo unspecified), for which the % Hoechst-high responders is 4.94%, the % tubulin-high responders is 2.7% (inactive) and the toxicity worked out at 7.43%.
For the compound `C/C(=N\NC(=O)c1ccccc1C)c1ccc(N2CCOCC2)cc1`, the % Hoechst-high responders turned out to be 0.821%, the % tubulin-high responders is 1.28% (inactive) and the toxicity was 5.09%.
Consider `O=C(COC(=O)c1cnc(Cl)c(Cl)c1)NCc1ccco1`, for which the % Hoechst-high responders turned out to be 2.45%, the % tubulin-high responders was 2.71% (inactive) and the toxicity amounted to 7.79%.
On to `CCCCN1C(=O)CCC(C(=O)O)C1c1ccc(OC)cc1` (stereo unspecified), for which the % Hoechst-high responders was found to be 2.91%, the % tubulin-high responders is 4.23% (inactive) and the toxicity stood at 11.7%.
Turning to `COc1cc2c(cc1O)[C@H](Cc1ccc(Oc3cc(C[C@@H]4NCCc5cc(OC)c(O)cc54)ccc3O)cc1)NCC2`, the % Hoechst-high responders was 2.73%, the % tubulin-high responders is 2.04% (inactive) and the toxicity was determined as 13.6%.
With `Cc1cc(C)c(C#N)c(SCC(=O)Nc2ccccc2)n1`, the % Hoechst-high responders was determined as 2.87%, the % tubulin-high responders is 3.04% (inactive) and the toxicity was determined as 8.63%.
Turning to `C=CCn1c(SCc2c(C)noc2C)nc2sc3c(c2c1=O)CCC(C)C3` (stereo unspecified), the % Hoechst-high responders came to 27.2%, the % tubulin-high responders was 31.2% (active) and the toxicity is 44.4%.
Turning to `CC(Sc1nnc2c(n1)C1CCC2(C)C1(C)C)C(=O)Nc1ccccc1` (stereo unspecified), the % Hoechst-high responders stood at 3%, the % tubulin-high responders was 3.52% (inactive) and the toxicity turned out to be 9.4%.
In the case of `O=c1oc2ccccc2cc1-c1cn(-c2ccccc2)c(=S)[nH]1`, the % Hoechst-high responders is 36.5%, the % tubulin-high responders was 12.5% (active) and the toxicity came out at 39.3%.
For `O=C(c1cn(-c2ccccc2)nc1-c1cc2ccccc2oc1=O)N1CCOCC1`, the % Hoechst-high responders is 1.17%, the % tubulin-high responders is 1.1% (inactive) and the toxicity is 0.611%.
On the same counts, the results for `COC(=O)C1=C(Nc2ccc(C)cc2)C=C(C)C(C(=O)OC)C1c1ccc(F)cc1` (stereo unspecified) are 21.1%, 34.1% (active) and 39.5%.
